# Source: PubChem BioAssay (NCI)
# Compounds without any hit were thinned out: in the full panel of roughly 83,000, 20% have a hit.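 How to read the values: 0–100, growth inhibition (40 = 60% inhibited); 0, no net growth; -100 to 0, cell death (-40 = 40% of starting cells died; -100 = all dead).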 Unmarked numbers belong to inactive results. Active and inactive are the calls of the source. Rule for the calls: active = growth percent below 10; inactive = the rest.
# Tests used:
# Test in all cases: NCI-60 one-dose screen, 48 h (100 = growth as untreated, 0 = no growth, -100 = all killed)
# Conditions in all cases: 10 µM unless noted
# NCI-H23 lung = system: NCI-H23 lung
# NCI-H226 lung = system: NCI-H226 lung
# NCI-H322M lung = system: NCI-H322M lung
# HOP-62 NSCLC = system: HOP-62 NSCLC
# NCI-H460 lung = system: NCI-H460 lung
# HOP-92 NSCLC = system: HOP-92 NSCLC
# NCI-H522 lung = system: NCI-H522 lung
# A549/ATCC NSCLC = system: A549/ATCC NSCLC
# 786-0 renal = system: 786-0 renal
# COLO 205 colon = system: COLO 205 colon
Structure (SMILES),growth (NCI-H23 lung),growth (NCI-H226 lung),growth (NCI-H322M lung),growth (HOP-62 NSCLC),growth (NCI-H460 lung),growth (HOP-92 NSCLC),growth (NCI-H522 lung),growth (A549/ATCC NSCLC),growth (786-0 renal),growth (COLO 205 colon)
CCCCCCCOc1c(OC)cc(C2CC(=O)Nc3c2c(C)nn3-c2nc3ccccc3[nH]2)cc1OC (stereo not given),-2.79% (active),-38.7% (active),2.06% (active),-22.6% (active),-26.8% (active),-8.34% (active),-40.7% (active),1.6% (active),4.68% (active),3.24% (active)
CC(=O)N1C(=S)NC(=O)C1Cn1c(-c2ccccc2)nc2ccccc21 (stereo not given),95.2%,93.6%,96.8%,92.1%,105%,97.5%,86.9%,102%,102%,108%
Cc1cc(N2CCCC2)nc(NCc2cc(Nc3ccnc4cc(Cl)ccc34)ccc2F)n1,-27.8% (active),24.8%,-27.6% (active),-69.2% (active),-71.5% (active),-14% (active),-50.3% (active),-13.1% (active),-92.7% (active),-82.2% (active)
Cc1nn(-c2ccccc2)c2nc3c(c(-c4ccc(Cl)cc4)c12)CNC1(CCSCC1)N3,97.4%,81.2%,100%,93.6%,99.6%,74.1%,110%,87%,105%,94.5%
Nc1ccc2c(c1)c(N)nn2C(=O)Nc1ccc(Cc2ccccc2)cc1,82.1%,72.5%,81.2%,82.7%,44.5%,98.2%,88.3%,52.3%,84.3%,107%
COc1cc(/C=C/C(=O)c2c(C)nc3ccccc3c2/C=C/c2ccc(C)cc2)cc(OC)c1OC,24.4%,28.9%,57.5%,28.7%,-22.1% (active),69.7%,24.1%,73.1%,28.4%,46.2%
COCN1CCC2N(COC)CCC3N(COC)CCC1N23 (stereo not given),105%,111%,124%,107%,109%,96.3%,107%,97.1%,109%,94.7%
CNC(=O)c1cc(Oc2cccc3nc(Nc4ccc(F)c(Cl)c4)ccc23)ccn1,70%,46.9%,76.6%,50.5%,62.5%,77.9%,40%,42.1%,42.6%,43.7%
CCOC(=O)C/C(C)=N\NC(=O)c1ccncc1,101%,112%,90.6%,97.7%,103%,-2.59% (active),95.3%,105%,92.1%,124%
O=C(Nc1ccc(Nc2ccncc2)cc1)c1ccc(C(=O)Nc2ccc(Nc3ccncc3)cc2)cc1,59.2%,68.8%,71.9%,82.1%,88.2%,28.9%,47.4%,69.5%,84.5%,27.7%
Cc1ccc(-n2nc3c(c(C#N)c2=O)CC(c2ccccc2Cl)C([N+](=O)[O-])=C3O)cc1 (stereo not given),101%,102%,101%,91%,99.3%,103%,89%,95.4%,102%,108%
Cc1cc(=O)oc2c1ccc1oc(C#N)c(C)c12,97.9%,107%,98.9%,103%,108%,82%,102%,99.8%,84.9%,121%
O=C(NCCCNc1cc(-c2cn(-c3ccccc3)nc2-c2cccc(O)c2)ccn1)c1cccc(O)c1,67.3%,86.6%,111%,85.3%,69.6%,57.2%,53%,53.4%,63.8%,80.2%
